Structures can show the parent of a compound that is named as a salt. ± gives the standard deviation.

The subject of the assay is THP-1 macrophages infected with Mycobacterium tuberculosis H37Rv. In words: intracellular M.tb growth inhibition relative to DMSO (0) and 4 uM bedaquiline (100); higher = stronger inhibition of intracellular bacterial growth. The settings on record: 10 µM; 4 days. The procedure:
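OICR kinase inhibitor library screened in duplicate at 10 uM against THP-1 macrophages (PMA-differentiated) infected with M. tuberculosis H37Rv-pTEC27 (tdTomato RFP), 4 days at 37 C. Rows with complete host cell loss (placeholder inhibition 0, cell loss 100) were removed.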
Consider `CN(C)CCOc1cc(-c2cn[nH]c2)ccc1NC(=O)C1COc2ccccc2O1` (stereo not given), for which the “intracellular M.tb growth inhibition” value is -97.9 ± 79%.
As for `O=C1Nc2ccc(I)cc2/C1=C/c1cc(Br)c(O)c(Br)c1`, the figure is 9.15 ± 48%; as for `CC[C@@H]1/C=C(\C)C[C@H](C)C[C@H](OC)[C@H]2O[C@@](O)(C(=O)C(=O)N3CCCC[C@H]3C(=O)O[C@H](/C(C)=C/[C@@H]3CC[C@H](Cl)[C@H](OC)C3)[C@H](C)[C@@H](O)CC1=O)[C@H](C)C[C@@H]2OC` [Pimecrolimus], 45.4 ± 4.6%; as for `Cc1cc(F)c(Nc2ncnc3cc(OCc4ccccc4)ccc23)cc1O`, 38.8 ± 33%.
`CCOc1cc(/C=C(\C#N)C(N)=O)cc(CSc2ccccc2)c1O`: the “intracellular M.tb growth inhibition” value was -116 ± 140%.
Regarding `CC(C)(C)c1cc(NC(=O)Nc2ccc(-c3cn4c(n3)sc3cc(OCCN5CCOCC5)ccc34)cc2)no1`, the “intracellular M.tb growth inhibition” value is 85.7 ± 43%.
As for `CN1CCC(COc2cnc(-c3cccc(Cn4nc(-c5cccc(C#N)c5)ccc4=O)c3)nc2)CC1`, the figure is 48.3 ± 68%; as for `CC(C)N(CCC(=O)c1ccc2ccccc2c1)Cc1ccccc1`, 22.8 ± 6.8%.
Consider `CN(C)c1cc2c(Nc3ccc4c(cnn4Cc4ccccc4)c3)ncnc2cn1`, for which the “intracellular M.tb growth inhibition” value turned out to be 43.5 ± 9.2%.
Regarding `CCc1cncnc1N1CCN(Cc2nc3ccc(C(F)(F)F)cc3[nH]2)CC1`, the “intracellular M.tb growth inhibition” value is 16.2 ± 23%.
Consider `FC(F)c1nc2ccccc2n1-c1nc(N2CCOCC2)nc(N2CCOCC2)n1`, for which the “intracellular M.tb growth inhibition” value was -26.3 ± 5.5%.
For `Nc1ncnc2c1c(-c1cccc(OCc3ccccc3)c1)cn2C1CC(CN2CCC2)C1` (stereo not given), the “intracellular M.tb growth inhibition” value is -22.8 ± 12%.
With `CC1=C(C(=O)Nc2cc3cn[nH]c3cc2F)C(c2ccc(C(F)(F)F)cc2)CC(=O)N1` (stereo not given), the “intracellular M.tb growth inhibition” value was -101 ± 100%.
`O=C(CO)N1CCC(c2n[nH]c(-c3ccc(Cl)cc3)c2-c2ccncn2)CC1`: the “intracellular M.tb growth inhibition” value was -135 ± 140%.
Take `Nc1nc(OCC2CCCCC2)c2[nH]cnc2n1`: the “intracellular M.tb growth inhibition” value is -15.1 ± 19%.
`Cc1cc(Nc2cc(N3CCN(C)CC3)nc(/C=C/c3ccccc3)n2)n[nH]1`: the “intracellular M.tb growth inhibition” value is -329 ± 400%.
For `NC1(c2ccc(-c3nc4ccn5c(=O)[nH]nc5c4cc3-c3ccccc3)cc2)CCC1`, the “intracellular M.tb growth inhibition” value was -62.1 ± 130%.
Take `COc1cc2ncnc(Nc3ccc(O)c(Br)c3)c2cc1OC`: the “intracellular M.tb growth inhibition” value worked out at 13.5 ± 42%.
As for `COc1cccc2cc(-c3nc([C@H]4CC[C@H](C(=O)O)CC4)n4ncnc(N)c34)[nH]c12` [OSI-027 hydrochloride], the figure is -318 ± 370%.
As for `CC(C)c1cc(/C=C(\C#N)C(=O)NCCCc2ccccc2)cc(C(C)C)c1O` [Tyrphostin SU 1498], the figure is 50.29 ± 0.083%; as for `Nc1nccc(-c2ccc3noc(-c4ccc(Cl)cc4)c3c2)n1` [PIM 1 Inhibitor 2], 20.6 ± 8.4%.
Consider `COC(=O)Nc1ccc(-c2nc(N3CCOCC3)c3cnn(C4CCN(C(=O)OC)CC4)c3n2)cc1`, for which the “intracellular M.tb growth inhibition” value was -222 ± 330%.
With `CCCOc1ccc(/C=C2/SC(=O)NC2=O)cc1` [PIM1/2 Kinase Inhibitor VI], the “intracellular M.tb growth inhibition” value worked out at 24.9 ± 13%.
For the molecule `O=c1[nH]ccc2c(S(=O)(=O)N3CCCNCC3)cccc12` [HA 1100 hydrochloride], the “intracellular M.tb growth inhibition” value is -142 ± 180%.
Regarding `COc1ccc(Cl)cc1NC(=O)Nc1cc(C)nc2ccccc12`, the “intracellular M.tb growth inhibition” value worked out at 59.1 ± 9.6%.
For the molecule `CS(=O)(=O)c1cccc(CNc2nc(Nc3ccc4c(c3)CCC(=O)N4)ncc2C(F)(F)F)c1`, the “intracellular M.tb growth inhibition” value is -96.4 ± 26%.
The result for `COc1ccc(S(=O)(=O)N(C(C)=O)c2ccccc2/C=C/c2cc[n+]([O-])cc2)cc1` reads -316 ± 310%.
For the molecule `CCN(CCCOc1ccc2c(Nc3cc(CC(=O)Nc4cccc(F)c4)[nH]n3)ncnc2c1)CCOP(=O)(O)O`, the “intracellular M.tb growth inhibition” value is -79.3 ± 96%.
Take `OCCn1cc(-c2ccc3c(c2)CC/C3=N\O)c(-c2ccncc2)n1`: the “intracellular M.tb growth inhibition” value was -91.1 ± 160%.
`O=C(NC1CCNCC1)c1n[nH]cc1NC(=O)c1c(Cl)cccc1Cl`: the “intracellular M.tb growth inhibition” value stood at 29.6 ± 42%.
As for `O=C(Nc1ccc(-c2cn[nH]c2)cc1)C1COc2ccccc2O1` (stereo not given) [Rho Kinase Inhibitor V], the figure is 27.7 ± 10%.
As for `S=C(NCc1ccc2c(c1)OCO2)N1CCN(c2ncnc3c2oc2ccccc23)CC1`, the “intracellular M.tb growth inhibition” value is -35.5 ± 71%.
With `Cc1ccc(S(=O)(=O)Nc2nc3ccccc3nc2Nc2ccc3nsnc3c2)cc1`, the “intracellular M.tb growth inhibition” value was -56.4 ± 99%.
As for `CO[C@H]1C[C@@H]2CC[C@@H](C)[C@@](O)(O2)C(=O)C(=O)N2CCCC[C@H]2C(=O)O[C@H]([C@H](C)C[C@@H]2CC[C@@H](OC(=O)C(C)(CO)CO)[C@H](OC)C2)CC(=O)[C@H](C)/C=C(\C)[C@@H](O)[C@@H](OC)C(=O)[C@H](C)C[C@H](C)/C=C/C=C/C=C/1C` [Temsirolimus], the figure is -22.8 ± 24%; as for `O=S(=O)(NCCNC/C=C/c1ccc(Br)cc1)c1cccc2cnccc12` [H 89 dihydrochloride], 70.3 ± 6.1%.
Consider `CN(C)C/C=C/C(=O)Nc1cc2c(Nc3ccc(F)c(Cl)c3)ncnc2cc1O[C@H]1CCOC1`, for which the “intracellular M.tb growth inhibition” value is 18.3 ± 3%.
On to `CNC(=O)c1cc(Oc2ccc(NC(=O)Nc3ccc(Cl)c(C(F)(F)F)c3)c(F)c2)ccn1`, for which the “intracellular M.tb growth inhibition” value is 50.6 ± 65%.
Take `Cc1cc(Nc2ncc3cc(-c4c(Cl)cccc4Cl)c(=O)n(C)c3n2)ccc1F`: the “intracellular M.tb growth inhibition” value was found to be 4.79 ± 6.8%.
The result for `CCOc1cc2ncc(C#N)c(Nc3ccc(OCc4ccccn4)c(Cl)c3)c2cc1NC(=O)/C=C/CN(C)C` [Neratinib] reads -146 ± 210%.
In the case of `CCN(CC)CCCCNc1ncc2cc(-c3cc(OC)cc(OC)c3)c(NC(=O)NC(C)(C)C)nc2n1`, the “intracellular M.tb growth inhibition” value worked out at 34.4 ± 29%.
